Calls of active or inactive are those of the source.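 How the source made its calls, unless noted: active means thallium flux through the channel raised or lowered by more than 3 SD from vehicle-only wells, actives on both sides; inactive means the rest.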
Legend:
[1] = modulation of C. elegans fzo-1 (AID 1259413; call rule not given here;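 further: fzo-1 mutant C. elegans worms in liquid wells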); details: C. elegans fzo-1 modulator screen, mean read-out; stronger effect = higher value
[2] = liver-stage malaria parasite growth inhibition, primary screen, cell-based, HepG2, luciferase luminescence, HepG2 viability (AID 624349; in the data active means parasite load remaining mostly below about 12%, no sharp cut-off; inactive means mostly above about 10%;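 further: 100% = mean of DMSO negative control wells on the same plate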); details: P. berghei liver stage in HepG2, luciferase luminescence, concentration not given here; parasite load remaining: stronger effect = lower value; viability: measured here: HepG2 viability without parasites
[3] = tested on: F380Y; assay: modulators of BK channel variants, profiling panel, selectivity assay, cell-based, U2OS BacMam, thallium flux, beta subunits (AID 1259406); details: at 30 µM;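 further: initial slope of Thallos dye fluorescence rise after thallium is added; log ratio against the mean of 0.3% DMSO vehicle wells on the same plate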
[4] = tested on: F380Y/beta1; assay: as above; details: at 30 µM
[5] = tested on: F380Y/beta2Delta; assay: as above; details: at 30 µM
[6] = tested on: F380Y/beta4; assay: as above; details: at 30 µM
[7] = target: Calcium-activated potassium channel subunit alpha-1 (Homo sapiens) + Leucine-rich repeat-containing protein 26 (Homo sapiens) (UniProt Q12791+Q2I0M4); assay: as above; details: F380Y/Slo1WT/gamma1, at 30 µM
[8] = tested on: R275C; assay: as above; details: at 30 µM
[9] = tested on: R275C/beta1; assay: as above; details: at 30 µM
[10] = tested on: R275C/beta2Delta; assay: as above; details: at 30 µM
[11] = tested on: R275C/beta4; assay: as above; details: at 30 µM
[12] = tested on: R275C/Slo1WT/beta2; assay: as above; details: at 30 µM
[13] = Cy5 fluorescence interference with SSB-bound oligo, artefact control for HCV NS3 helicase inhibitor project, biochemical, NIH Clinical Collection, E. coli SSB (AID 743268; call rule not given here)
[14] = tested on: Hepatitis C virus NS3 helicase; assay: HCV NS3 helicase inhibitors, primary screen, biochemical, fluorescence polarization, NIH Clinical Collection (AID 743270; call rule not given here); details: NS3 helicase binding to Cy5-dT15 DNA, stronger effect = higher value, concentration not given here
[15] = target: Single-stranded DNA-binding protein (Escherichia coli (strain K12)) (UniProt P0AGE0); assay: E. coli SSB displacement from DNA, counter-screen for HCV NS3 helicase inhibitor project, biochemical, fluorescence polarization, NIH Clinical Collection (AID 743271; in the data active means inhibition above about 28%); details: stronger effect = higher value, concentration not given here
[16] = fluorescence interference in NS3h assay format, artefact control for HCV NS3 helicase inhibitor project, biochemical, NIH Clinical Collection (AID 743272; call rule not given here;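 further: HCV NS3 helicase with a Cy5 labelled single stranded DNA probe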); details: fluorescence interference counterscreen, stronger effect = lower value
[17] = sensitizers of A549 cells to miR-34 induction, primary screen, imaging, A549 dox-inducible miR-34, nuclei and caspase counts (AID 1347080;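 active means compounds whose cell count with miR-34 switched on is under 0.7 times the count with it off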); details: A549 miR-34 inducible, Hoechst nuclei count, 48 h
[18] = viability rescue of complex I mutant cybrids, primary screen, cell-based, galactose medium, ATP luminescence (AID 1645843;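 active means z-score of at least 1.8 in each of two replicates, scored against plate mean and spread of sample wells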;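 further: positive z means more ATP and so rescue of galactose-driven cybrid death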); details: complex I mutant cybrid cells, 72 h, stronger effect = higher value

Chain of Calcium-activated potassium channel subunit alpha-1 (Homo sapiens) + Leucine-rich repeat-containing protein 26 (Homo sapiens) (Q2I0M4 whole entry, looked up, one chain of several): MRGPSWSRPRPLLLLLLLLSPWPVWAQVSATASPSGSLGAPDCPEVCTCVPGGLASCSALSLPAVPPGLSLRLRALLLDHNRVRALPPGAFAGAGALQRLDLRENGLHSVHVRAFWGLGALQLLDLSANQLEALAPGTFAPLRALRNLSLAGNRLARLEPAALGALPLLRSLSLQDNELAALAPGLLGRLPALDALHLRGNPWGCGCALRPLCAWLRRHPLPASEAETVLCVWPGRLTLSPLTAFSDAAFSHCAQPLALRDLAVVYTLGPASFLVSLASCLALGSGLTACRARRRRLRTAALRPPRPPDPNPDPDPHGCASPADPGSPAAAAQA

## C[C@H]1O[C@@H](O[C@H]2[C@@H](O)C[C@H](O[C@H]3[C@@H](O)C[C@H](O[C@H]4CCC5(C)[C@H](CC[C@@H]6[C@@H]5C[C@@H](O)C5(C)C(C7=CC(=O)OC7)CCC65O)C4)O[C@@H]3C)O[C@@H]2C)C[C@H](O)[C@@H]1O (some centres undefined)
[1]
  mean signal: 250 (inactive)

## CC1(C)O[C@@H]2C[C@H]3[C@@H]4CCC5=CC(=O)C=CC5(C)[C@@]4(F)[C@@H](O)CC3(C)C2(C(=O)CO)O1 (some centres undefined)
[1]
  mean signal: 258 (inactive)

## CO[C@H]1C=CO[C@@]2(C)Oc3c(C)c(O)c4c(O)c(c(C=NN5CCN(C6CCCC6)CC5)c(O)c4c3C2=O)NC(=O)C(C)=CC=C[C@H](C)[C@H](O)[C@@H](C)[C@@H](O)[C@@H](C)[C@H](OC(C)=O)[C@@H]1C
[2]
  parasite load remaining: 21.3% (inactive)
  viability: 65.4%
[3]
  log fold change Tl+ flux: 0.118 (active)
[4]
  log fold change Tl+ flux: -0.0391 (inactive)
[5]
  log fold change Tl+ flux: 0.0273 (inactive)
[6]
  log fold change Tl+ flux: 0.177 (active)
[7]
  log fold change Tl+ flux: 0.0556 (inactive)
[8]
  log fold change Tl+ flux: -0.0706 (inactive)
[9]
  log fold change Tl+ flux: 0.0996 (active)
[10]
  log fold change Tl+ flux: 0.0465 (inactive)
[11]
  log fold change Tl+ flux: 0.28 (active)
[12]
  log fold change Tl+ flux: 0.00833 (inactive)

## C=CC1=C(C(=O)O)N2C(=O)[C@@H](NC(=O)C(=NOCC(=O)O)c3csc(N)n3)[C@H]2SC1
[2]
  parasite load remaining: 68.9% (inactive)
  viability: 69.9%
[13]
  fluorescence ratio: 1.01 (inactive)
[14]
  inhibition: 27.7% (active)
[15]
  inhibition: 94.9% (active)
[16]
  fluorescence ratio: 0.95 (inactive)
[3]
  log fold change Tl+ flux: 0.0111 (inactive)
[4]
  log fold change Tl+ flux: -0.0102 (inactive)
[5]
  log fold change Tl+ flux: 0.02 (inactive)
[6]
  log fold change Tl+ flux: 0.0293 (inactive)
[7]
  log fold change Tl+ flux: 0.111 (active)
[8]
  log fold change Tl+ flux: -0.011 (inactive)
[9]
  log fold change Tl+ flux: -0.021 (inactive)
[10]
  log fold change Tl+ flux: 0.0194 (inactive)
[11]
  log fold change Tl+ flux: 0.0168 (inactive)
[12]
  log fold change Tl+ flux: 0.00126 (inactive)

## COCC1=C(C(=O)OC(C)OC(=O)OC(C)C)N2C(=O)[C@@H](NC(=O)C(=NOC)c3csc(N)n3)[C@H]2SC1 (some centres undefined)
[2]
  parasite load remaining: 83.9% (inactive)
  viability: 70.5%
[13]
  fluorescence ratio: 0.97 (inactive)
[14]
  inhibition: 1.98% (inactive)
[15]
  inhibition: -0.1% (inactive)
[16]
  fluorescence ratio: 1 (inactive)
[3]
  log fold change Tl+ flux: 0.0206 (inactive)
[4]
  log fold change Tl+ flux: 0.0461 (inactive)
[5]
  log fold change Tl+ flux: 0.0192 (inactive)
[6]
  log fold change Tl+ flux: 0.0327 (inactive)
[7]
  log fold change Tl+ flux: 0.0109 (inactive)
[8]
  log fold change Tl+ flux: 0.00217 (inactive)
[9]
  log fold change Tl+ flux: -0.0216 (inactive)
[10]
  log fold change Tl+ flux: 0.0293 (inactive)
[11]
  log fold change Tl+ flux: 0.0115 (inactive)
[12]
  log fold change Tl+ flux: 0.0178 (inactive)

## C#C[C@]1(O)CC[C@H]2[C@@H]3CCC4=CC(=O)CC[C@@H]4[C@H]3CCC21C (some centres undefined)
[1]
  mean signal: 236 (inactive)

## CC(=O)OCC(=O)[C@@]1(O)CC[C@H]2[C@@H]3CCC4=CC(=O)C=CC4(C)[C@H]3[C@@H](O)CC21C (some centres undefined)
[1]
  mean signal: 224 (inactive)

## CN(C)S(=O)(=O)c1ccc2c(c1)/C(=C\CCN1CCNCC1)c1ccccc1S2
[2]
  parasite load remaining: -2.22% (inactive)
  viability: 1.35%
[13]
  fluorescence ratio: 1.07 (inactive)
[14]
  inhibition: -0.45% (inactive)
[15]
  inhibition: 1.81% (inactive)
[16]
  fluorescence ratio: 0.96 (inactive)
[17]; stronger effect = lower value, cell number ratio, induced over uninduced
  fold change: 0.93 (inactive)
[17]; measured here: relative caspase fold change +Dox/-Dox
  fold change: 1.32
[17]; measured here: total cells with miR-34 induction, stronger effect = lower value
  cell count: 9850
[17]; measured here: total cells without miR-34 induction
  cell count: 10600
[18]
  z-score: -0.06 (inactive)
[3]
  log fold change Tl+ flux: -0.0239 (inactive)
[4]
  log fold change Tl+ flux: -0.0463 (inactive)
[5]
  log fold change Tl+ flux: -0.0723 (inactive)
[6]
  log fold change Tl+ flux: -0.0323 (inactive)
[7]
  log fold change Tl+ flux: -0.0624 (inactive)
[8]
  log fold change Tl+ flux: -0.0283 (inactive)
[9]
  log fold change Tl+ flux: 0.0522 (inactive)
[10]
  log fold change Tl+ flux: 0.019 (inactive)
[11]
  log fold change Tl+ flux: 0.0353 (inactive)
[12]
  log fold change Tl+ flux: 0.0468 (inactive)

— PubChem BioAssay
